Assay results published in PubChem BioAssay (NCI).
Compounds without any hit were thinned out: in the full panel of roughly 83,000, 20% have a hit.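 Plates (96-well) were seeded with cells, treated with compound at one concentration, and incubated for 48 hours before percent growth was determined.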 Unmarked numbers belong to inactive results. Calls of active or inactive are those of the source.

Each molecule was assayed on SK-MEL-5 melanoma (assay: NCI-60 one-dose screen, 48 h (100 = growth as untreated, 0 = no growth, -100 = all killed)). Conditions: 10 µM.
Procedure: Growth inhibition of the SK-MEL-5 human tumor cell line is measured as a screen for anti-cancer activity. Cells are grown in 96 well plates and exposed to the test compound for 48 hours. Compounds are tested at a single concentration, which is 10^-5 M for most compounds. The reported endpoint is percent growth (GI% or GIPRCNT), where numbers from 0 - 100% represent growth inhibition, and numbers from -100% - 0 represent cell death. For example, a value of 40 represents 60% growth inhibition. A value of 0 means no net growth occurred over the course of the experiment. A value of -40 indicates 40% of cells at the beginning of the experiment died by the end of the experiment. A value of -100 means all cells are dead at the end of the experiment.
NCI-60 Human Tumor Cell Lines Screen was performed using the standard one-dose NCI protocol, which is described in more detail at https://dtp.cancer.gov/discovery_development/nci-60/default.htm.
Compounds with GIPRCNT values below 10 were considered active. Activity score was based on GIPRCNT using the following formula: […]
Score is 0 for GIPRCNT values of 100 or above, 50 for GIPRCNT values of 0, and 100 for GIPRCNT values of -100.

Compound | growth
C=C1CCC2C3(C)COC(c4ccccc4F)OC3CCC2(C)C1C/C=C1/C(=O)OCC1O (stereo not given) | -91.1% (active)
O=C(Nc1ccc(F)c(Cl)c1)c1cc(-c2ccc(F)cc2F)ccc1O | -90.6% (active)
COc1ccc2[nH]cc(/C=N/Nc3cccc(Cl)n3)c2c1 | 64%
O=C1c2ccccc2C(=O)c2c1c(C(=O)c1ccc(Cl)cc1)n1c2ccc2c3ccccc3ccc21 | 99.9%
Cc1nc(Nc2nc(C)c3ccc(OCCN4CCOCC4)cc3n2)[nH]c(=O)c1C | -97.1% (active)
CC(=O)Nc1nc(-c2ccc(N3CCN(C)CC3)c(NS(=O)(=O)c3ccc(C(F)(F)F)cc3)c2)cs1 | 7.11% (active)
COc1ccc([C@H]2C(C(=O)c3ccc(Cl)cc3)C3(N[C@@H]2c2ccccc2)C(=O)Nc2ccc(Cl)cc23)cc1 (stereo not given in full) | 4.07% (active)
COc1cc(NC(=O)CSc2nnc(-c3ccc4nc(-c5ccc(Cl)cc5)[nH]c4c3)o2)cc(OC)c1OC | 50.5%
COc1ccc(-c2cc(C(=O)N=Nc3c(O)[nH]c4ccc(Br)cc34)c3ccccc3n2)cc1 | 84.8%
Cc1cccc2cc(-c3cc(-c4ccccc4)nc(=O)[nH]3)c(Cl)nc12 | 96.3%
COc1ccc2[nH]c(=O)c(CSc3ccc(Nc4nccc(-c5ccc(Cl)cc5)n4)cc3)cc2c1 | 98.4%
CN1CCN(c2ccc(Nc3nc(NCCCNC(=O)c4ccc(F)cc4)c4sccc4n3)cc2)CC1 | 60.8%
CN(C(=O)c1ccc(C(C)(C)C)cc1)c1sc2c(c1C#N)CCC(=O)C2 | -69.7% (active)
CCCCOc1ccc(Nc2nc3ccccc3nc2Nc2ccc(OCCCC)cc2)cc1 | 96.3%
C=CCn1c(SCC(=O)Nc2ccc(C(=O)/C=C/c3ccccc3)cc2)nnc1-c1c[nH]c2ccccc12 | 27.7%
O=C(CSc1nnc(-c2ccc3nc(-c4ccc(Cl)cc4)[nH]c3c2)o1)Nc1ccc(Cl)cc1 | -68.9% (active)
Cc1ccc(C(=O)NCCCNc2nc(Nc3ccc(N4CCN(C)CC4)cc3)nc3ccsc23)cc1 | -15.2% (active)
CN1CCc2c(sc3ncnc(N/N=C/c4ccc5ccccc5c4)c23)C1 | 97.9%
CC(C)(C)Nc1nc2cc(Cl)c(Cl)cc2nc1S(C)(=O)=O | -17.4% (active)
CN1CCN(c2ccc(Nc3nc(N4CCN(S(=O)(=O)c5ccc(Cl)cc5)CC4)c4sccc4n3)cc2)CC1 | -100% (active)

Compound | growth
CC(C)NC(=O)c1cc(-c2ccc(NC(=O)Nc3ccc(N4CCN(C)CC4)c(C(F)(F)F)c3)cc2)nc2cccnc12 | -100% (active)
COc1cc(-c2nc3cc(Cl)c(Cl)cc3[nH]2)ccc1OCc1nnc(-c2ccc(Br)cc2)o1 | 3.12% (active)
COc1ccc(NC(=O)Cn2c(/C=C/c3ccc(N(C)C)cc3)nc3ccccc3c2=O)cc1 | 30.7%
CCOC(=O)C1=C(N)N(c2ccccc2)C2=C(C(=O)CC(C)(C)C2)C1c1ccccc1OC (stereo not given) | 97.2%
CCOP(=O)(OCC)O[C@H]1CCC(=O)[C@@H]2[C@H]1[C@H]1C[C@@H]3[C@@]4(C)CCCC(C)(C(=O)OC)[C@@H]4CC[C@@]23C=C1C(C)C (stereo not given in full) | 18.1%
C[C@H]1[C@H](C)CC[C@]2(COC(=O)CCC(=O)NCC#CCN3CCNCC3)CC[C@]3(C)C(=CC[C@@H]4[C@@]5(C)CCCNC(C)(C)[C@@H]5CC[C@]43C)[C@H]12 | 9.74% (active)
Cc1ccc2nc(-c3ccc(-c4nnc(SCC(=O)Nc5ccc(Cl)cc5)o4)cc3)[nH]c2c1 | 83.9%
CCC(C)S(=O)(=O)c1oc(-c2ccc(C)cc2)nc1S(=O)(=O)c1ccccc1 (stereo not given) | -86.5% (active)
O=C(CSc1nnc(-c2c[nH]c3ccccc23)n1-c1ccccc1)c1ccc(Cl)cc1 | 78.2%
COc1ccc(C2N(c3ccc(Br)cc3)N=C(C(C)=O)N2[C@H]2[C@H](OC(C)=O)O[C@H](COC(C)=O)[C@@H](OC(C)=O)[C@@H]2OC(C)=O)cc1 (stereo not given in full) | 77.7%
Nc1cc(-c2cccc(C(=O)NCc3ccc4c(c3)OCO4)c2)ccn1 | 91.7%
CC(=O)NCC1=C(C)C=C2C(=O)[C@](C)(O)C3(CC3)C(C)=C21 | -84.7% (active)
Cc1noc2c(Cc3ccccc3)nn(CC(=O)N/N=C/c3ccc(F)cc3)c(=O)c12 | 76%
O=C1Nc2ccc(Cl)cc2/C1=C/c1cccc(OCc2ccccc2)c1 | 22.4%
O=C(CSc1nnc(-c2ccc3nc(-c4ccccc4)[nH]c3c2)o1)Nc1ccc(Br)cc1 | 86.9%
CN1CCN(Cc2ccc(NC(=O)c3cncc(C#Cc4cnc5ccc(N[C@H]6CCOC6)nn45)c3)cc2C(F)(F)F)CC1 | -100% (active)
CSc1nc(-c2cccc(C)c2)c2cc(-c3ccccc3)n(C)c2n1 | -44.7% (active)
O=[N+]([O-])c1ccc(-c2nc(-c3ccccc3)c(-c3ccccc3)n2-c2ccc(S(=O)(=O)Nc3ncccn3)cc2)cc1 | 28.4%
O=c1[nH]n(C(=S)N/N=C/c2ccc(F)cc2)c(=O)c2ccccc12 | 73.1%
CC(=O)Nc1ccc(-c2cn(-c3cccc(C(=O)Nc4cc(C(F)(F)F)cc(C(F)(F)F)c4)c3)nn2)cn1 | -38.9% (active)
